# Values joined by “and” are separate entries in the source; they are usually repeats but may differ in a detail not shown here. Equal entries are not always repeated. Compounds without any hit were thinned out: in the full panel of roughly 83,000, 20% have a hit.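 Growth was measured after 48 h exposure to one concentration of compound in 96-well plates. Values under 10 count as active.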 A number with no mark means an inactive call. Where a SMILES comes first, the peptide text is derived from it.
# Tested on: EKVX NSCLC
# Experiment: NCI-60 one-dose screen, 48 h (100 = growth as untreated, 0 = no growth, -100 = all killed)
# Conditions: 10 µM
# Protocol: Growth inhibition of the EKVX human Non-Small Cell Lung tumor cell line is measured as a screen for anti-cancer activity. Cells are grown in 96 well plates and exposed to the test compound for 48 hours. Compounds are tested at a single concentration, which is 10^-5 M for most compounds. The reported endpoint is percent growth (GI% or GIPRCNT), where numbers from 0 - 100% represent growth inhibition, and numbers from -100% - 0 represent cell death. For example, a value of 40 represents 60% growth inhibition. A value of 0 means no net growth occurred over the course of the experiment. A value of -40 indicates 40% of cells at the beginning of the experiment died by the end of the experiment. A value of -100 means all cells are dead at the end of the experiment.
# NCI-60 Human Tumor Cell Lines Screen was performed using the standard one-dose NCI protocol, which is described in more detail at https://dtp.cancer.gov/discovery_development/nci-60/default.htm.
# Compounds with GIPRCNT values below 10 were considered active. Activity score was based on GIPRCNT using the following formula: […]
# Score is 0 for GIPRCNT values of 100 or above, 50 for GIPRCNT values of 0, and 100 for GIPRCNT values of -100.
row,Structure (SMILES),growth
1,Cc1cc2ccccc2cn1,93%
2,CCCCCCCCCCCCCCCCC(C(=O)O)C(O)(CC(=O)O)C(=O)O (stereo not given),38.2%
3,CCCCNc1ccc(Nc2ccccc2)cc1,37%
4,CC1CCC(C(C)C)C(NNC(N)=O)C1 (stereo not given),101%
5,O=CN1CCCCC1,94.9%
6,CN(C)CC1CCCCCC(CN(C)C)C1=O (stereo not given),111%
7,O=c1[nH]cnc2c1ncn2C1OC(CO)C(O)C1O (stereo not given),123% and 107% and 93.1%
8,Nc1cc(N)c(N)cc1N,57.5%
9,CCCCCCCCCCCCCCCc1ccc(N)c(OC2OC(CO)C(O)C(O)C2O)c1 (stereo not given),81.6%
10,N#CC(C#N)N=Nc1ccc(Cl)cc1,77%
11,NN1CCOC(c2ccccc2)C1 (stereo not given),115%
12,CC(C)(O)C(=O)O,94%
13,CC[C@H](CC[C@@H](C)[C@H]1CC[C@H]2[C@@H]3CC=C4C[C@@H](O)CC[C@]4(C)[C@H]3CC[C@]12C)C(C)C,102% and 107%
14,OCC1OC(O)C(O)C(O)C1O (stereo not given),114%
15,Cl,100%
16,CC(=O)NCC(=O)c1ccc([N+](=O)[O-])cc1,102%
17,Cc1ccc(S(=O)(=O)c2ccccc2)cc1,76.7%
18,O=[N+]([O-])c1cccc(SSc2cccc([N+](=O)[O-])c2)c1,106%
19,COc1cc(C(O)C2C(=O)OCC2C2(c3ccc4c(c3)OCO4)SCCCS2)cc(OC)c1OC (stereo not given),88.7%
20,NC(Cc1ccccc1)C(=O)NC(Cc1ccccc1)C(=O)O (stereo not drawn) (H-Phe-Phe-OH; configuration not given here),98%

row,Structure (SMILES),growth
1,NC1CCC(C(=O)O)CC1 (stereo not given),103% and 105%
2,CCCCOc1ccc(Nc2cc(Cl)ccc2C(=O)O)cn1,101% and 98.6%
3,c1ccc2c(c1)OC1OC2Oc2ccccc21,105%
4,Cc1cc(-c2ccc(N=Nc3ccc4c(S(=O)(=O)O)cc(S(=O)(=O)O)c(N)c4c3O)c(C)c2)ccc1N=Nc1ccc2c(S(=O)(=O)O)cc(S(=O)(=O)O)c(N)c2c1O,86.6%
5,Cn1cnc([N+](=O)[O-])c1Sc1ncn[nH]1,101%
6,CC(=O)OCC1OC(OC(C)=O)C(OC(C)=O)C(OC(C)=O)C1OC(C)=O (stereo not given),99.7%
7,CC(C)NC(=O)N/C=C(\C#N)C(N)=O,97.2%
8,CCc1cc(C)cc(O)c1,101%
9,O=C1CSC2=NCCN12,99% and 64.7%
10,O=C(/C=C/c1ccccc1)c1ccccc1,93.4%
11,Nc1ncnc2c1ncn2C1OC(COP(=O)(O)O)C(O)C1O (stereo not given),113%
12,CC1=C/C(O)CC(=O)Cc2nc(co2)C(=O)N2CCC=C2C(=O)OC(C(C)C)C(C)/C=C\C(=O)NC/C=C\1 (stereo not given),90.2%
13,CC(C)C(C)(C)c1ccc(O)cc1,107%
14,C/C(=C\c1ccccc1)c1ccccn1,98.7%
15,Cc1ccc(=O)[nH]n1,114% and 115%
16,CC1(C)COC(=S)N1,94.1%
17,CN(C)c1ccc(/C=C\C(=O)c2ccccc2)cc1,105%
18,O=C(Cc1ccccc1)c1ccc(O)c(Cl)c1,66.1%
19,COc1ccc(Nc2ccc3ccccc3c2)cc1,92.8%
20,Cc1cc(-c2cc(C)c(O)c(C)c2)cc(C)c1O,68.2%

# From PubChem BioAssay (NCI)
